The values below come from PubChem BioAssay (NCI).

Compounds without any hit were thinned out: in the full panel of roughly 79,000, 15% have a hit. A number with no mark means an inactive call. Active and inactive are the calls of the source. No stated cut-off is given here; in the data, active means growth inhibition above about 70%; inactive means the rest.

Assay [1] in a line: NCI Yeast Anticancer Drug Screen. Data for the rad50 strain (AID 155).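 Further: 0% = growth of vehicle-only cultures of the same strain.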 The settings on record: S. cerevisiae rad50 strain growth inhibition, active compounds read high. An outline of the steps:
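Genetically altered yeast (DNA repair pathway); compound treatment; growth inhibition vs vehicle ctrl.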

Assay [2] in a line: NCI Yeast Anticancer Drug Screen. Data for the mec2-1 strain (AID 157). The settings on record: S. cerevisiae mec2-1 strain, active compounds read high. In short, it runs like this: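 Strain: mec2-1 (DNA repair/cell cycle alteration). Compound exposure, then growth measured; inhibition expressed relative to vehicle.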
Assay [3] can be described thus: NCI Yeast Anticancer Drug Screen. Data for the sgs1 mgt1 strain (AID 161).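 Further: 0% = growth of cultures given vehicle only.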 The settings on record: S. cerevisiae sgs1 mgt1 strain, active compounds read high. In short, it runs like this: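 Mutant yeast exposed to compound; growth scored against vehicle-only wells.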
Assay [4] can be described thus: NCI Yeast Anticancer Drug Screen. Data for the cln2 rad14 strain (AID 165).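 Further: 0% = growth equal to vehicle treated cultures.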 The settings on record: S. cerevisiae cln2 rad14 strain, active compounds read high. In short, it runs like this: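 Compounds are applied to the cln2 rad14 yeast strain, and growth is then compared with that of vehicle-treated cultures to give inhibition.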
Assay [5] is described as follows: NCI Yeast Anticancer Drug Screen. Data for the bub3 strain (AID 167). The settings on record: S. cerevisiae bub3 mutant strain, active compounds read high. An outline of the steps:
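Yeast carrying a defined mutation is treated with each compound, and growth is compared with that of vehicle-exposed cells to give inhibition.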

The nature of assay [6]: NCI Yeast Anticancer Drug Screen. Data for the mlh1 rad18 strain (AID 175). The settings on record: S. cerevisiae mlh1 rad18 strain growth inhibition, active compounds read high. An outline of the steps: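 Read-out is yeast growth inhibition, calculated against vehicle-only controls. The compound was applied to a strain engineered with DNA damage repair alterations.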
Setting [7] is: at 5.0 µM (retest, dose inferred, filed as 0.5).
Where [8] appears, read: at 50.0 µM (retest, dose inferred, filed as 5.0).

For `O=C(O)C1C(C(=O)Nc2ccc3c(c2)Cc2ccccc2-3)C2(Cl)C(Cl)=C(Cl)C1(Cl)C2(Cl)Cl` (configuration not stated), the growth inhibition in assay [1] (setting [7]) was 31%; in assay [1] (setting [8]), 99% (active); in assay [1] (at 50.0 µM) it was 98.4% (active); in assay [2] (setting [7]), 27%; in assay [2] (setting [8]), 99% (active); in assay [2] (at 50.0 µM), 98.7% (active). The growth inhibition is 47% in assay [3] (setting [7]); 99% (active) in assay [3] (setting [8]); 98.5% (active) in assay [3] (at 50.0 µM); 31% in assay [4] (setting [7]); 99% (active) in assay [4] (setting [8]); 98.3% (active) in assay [4] (at 50.0 µM). Moreover, the growth inhibition in assay [5] (setting [7]) is 14%; in assay [5] (setting [8]), 99% (active); in assay [5] (at 50.0 µM), 98.3% (active); in assay [6] (setting [7]), 46%; in assay [6] (setting [8]), 99% (active); in assay [6] (at 50.0 µM), 98.3% (active).
Turning to `CC(C)(CN1CCCCC1)C(/C=C/c1ccc(Cl)c(Cl)c1)=N\NC(=O)N/N=C(/C=C/c1ccc(Cl)c(Cl)c1)C(C)(C)CN1CCCCC1`, the growth inhibition in assay [1] (setting [7]) is 42%; in assay [1] (setting [8]), 98% (active); in assay [1] (at 50.0 µM) it was 90.5% (active); in assay [2] (setting [7]), 29%; in assay [2] (setting [8]), 99% (active); in assay [2] (at 50.0 µM) it was 93.3% (active). The growth inhibition in assay [3] (setting [7]) is 41%; in assay [3] (setting [8]), 99% (active); in assay [3] (at 50.0 µM) it was 92.8% (active); in assay [4] (setting [7]), 31%; in assay [4] (setting [8]), 98% (active); in assay [4] (at 50.0 µM), 91.2% (active). Further, the growth inhibition was 39% in assay [5] (setting [7]); 67% in assay [5] (setting [8]); 91.8% (active) in assay [5] (at 50.0 µM); 56% in assay [6] (setting [7]); 99% (active) in assay [6] (setting [8]); 90% (active) in assay [6] (at 50.0 µM).
`COC1OC2COC(c3ccccc3)OC2C(NC(=S)SCc2ccccc2)C1O` (configuration not stated): the growth inhibition was -3% in assay [1] (setting [7]); 98% (active) in assay [1] (setting [8]); 99.4% (active) in assay [1] (at 50.0 µM); 0% in assay [2] (setting [7]); 98% (active) in assay [2] (setting [8]); 99.3% (active) in assay [2] (at 50.0 µM). Further, the growth inhibition in assay [3] (setting [7]) is -1%; in assay [3] (setting [8]), 98% (active); in assay [3] (at 50.0 µM) it was 99.5% (active); in assay [4] (setting [7]), 3%; in assay [4] (setting [8]) it was 98% (active); in assay [4] (at 50.0 µM), 99.5% (active). Further, the growth inhibition in assay [5] (setting [7]) is 0%; in assay [5] (setting [8]) it was 99% (active); in assay [5] (at 50.0 µM), 99.2% (active); in assay [6] (setting [7]) it was 7%; in assay [6] (setting [8]) it was 98% (active); in assay [6] (at 50.0 µM) it was 99% (active).
Consider `CC(C)(C)C(OC(=O)Nc1ccccc1)C(C)(C)C`, for which the growth inhibition in assay [1] (setting [7]) was -1%; in assay [1] (setting [8]), 29%; in assay [1] (at 50.0 µM), -0.7%; in assay [2] (setting [7]), -18%; in assay [2] (setting [8]), -5%; in assay [2] (at 50.0 µM), -2.2%. The growth inhibition was 4% in assay [3] (setting [7]); 8% in assay [3] (setting [8]); -9.55% in assay [3] (at 50.0 µM); 9% in assay [4] (setting [7]); 16% in assay [4] (setting [8]); -61.5% in assay [4] (at 50.0 µM). Further, the growth inhibition in assay [5] (setting [7]) is -1%; in assay [5] (setting [8]), 37%; in assay [5] (at 50.0 µM), 5.1%; in assay [6] (setting [7]) it was 9%; in assay [6] (setting [8]), 36%; in assay [6] (at 50.0 µM) it was 6.25%.
With `S=c1[nH]c2ccc(Br)cc2c(=S)n1-c1ccccc1`, the growth inhibition in assay [1] (setting [7]) was -1%; in assay [1] (setting [8]) it was 19%; in assay [1] (at 50.0 µM), 90.5% (active); in assay [2] (setting [7]) it was 1%; in assay [2] (setting [8]), 5%; in assay [2] (at 50.0 µM) it was 91.2% (active). The growth inhibition in assay [3] (setting [7]) is 0%; in assay [3] (setting [8]) it was 24%; in assay [3] (at 50.0 µM), 89.5% (active); in assay [4] (setting [7]), -1%; in assay [4] (setting [8]) it was 4%; in assay [4] (at 50.0 µM), 88% (active). The growth inhibition in assay [5] (setting [7]) was -9%; in assay [5] (setting [8]), 14%; in assay [5] (at 50.0 µM), 89.4% (active); in assay [6] (setting [7]), -29%; in assay [6] (setting [8]) it was 5%; in assay [6] (at 50.0 µM) it was 87.7% (active).
Turning to `CCN(CC)c1c(C(=O)/C=C/c2ccc(Cl)cc2)c(-c2ccccc2)nn(C)c1=O`, the growth inhibition in assay [1] (setting [7]) is 18%; in assay [1] (setting [8]), 85% (active); in assay [1] (at 50.0 µM) it was 82.5% (active); in assay [2] (setting [7]), 15%; in assay [2] (setting [8]) it was 91% (active); in assay [2] (at 50.0 µM), 85.9% (active). The growth inhibition is 14% in assay [3] (setting [7]); 73% (active) in assay [3] (setting [8]); 81% (active) in assay [3] (at 50.0 µM); 7% in assay [4] (setting [7]); 82% (active) in assay [4] (setting [8]); 83.7% (active) in assay [4] (at 50.0 µM). Also, the growth inhibition in assay [5] (setting [7]) was 8%; in assay [5] (setting [8]), 92% (active); in assay [5] (at 50.0 µM), 84% (active); in assay [6] (setting [7]) it was 24%; in assay [6] (setting [8]) it was 92% (active); in assay [6] (at 50.0 µM) it was 81.8% (active).
For the compound `NC(=O)C(=CNc1nc(-c2ccc(Br)cc2)cs1)C(N)=O`, the growth inhibition is -5% in assay [1] (setting [7]); 92% (active) in assay [1] (setting [8]); 99.5% (active) in assay [1] (at 50.0 µM); -11% in assay [2] (setting [7]); 98% (active) in assay [2] (setting [8]); 99.5% (active) in assay [2] (at 50.0 µM). The growth inhibition in assay [3] (setting [7]) is -3%; in assay [3] (setting [8]), 92% (active); in assay [3] (at 50.0 µM), 99.5% (active); in assay [4] (setting [7]), -34%; in assay [4] (setting [8]), 94% (active); in assay [4] (at 50.0 µM) it was 98.9% (active). The growth inhibition in assay [5] (setting [7]) is -11%; in assay [5] (setting [8]), 99% (active); in assay [5] (at 50.0 µM), 99.5% (active); in assay [6] (setting [7]), -6%; in assay [6] (setting [8]), 98% (active); in assay [6] (at 50.0 µM), 99.3% (active).
Turning to `CCOC(=O)C1(Br)CCN(S(=O)(=O)c2ccc(C)cc2)c2ccccc2C1=O` (configuration not stated), the growth inhibition in assay [1] (setting [7]) was 1%; in assay [1] (setting [8]), 90% (active); in assay [1] (at 50.0 µM), 96.5% (active); in assay [2] (setting [7]) it was 10%; in assay [2] (setting [8]), 97% (active); in assay [2] (at 50.0 µM), 98% (active). In addition, the growth inhibition was -7% in assay [3] (setting [7]); 96% (active) in assay [3] (setting [8]); 97.8% (active) in assay [3] (at 50.0 µM); -6% in assay [4] (setting [7]); 66% in assay [4] (setting [8]); 95.2% (active) in assay [4] (at 50.0 µM). Moreover, the growth inhibition was -3% in assay [5] (setting [7]); 95% (active) in assay [5] (setting [8]); 97.5% (active) in assay [5] (at 50.0 µM); 18% in assay [6] (setting [7]); 97% (active) in assay [6] (setting [8]); 98.4% (active) in assay [6] (at 50.0 µM).
With `O=C1C=C(c2cccc(-c3ccccc3)c2)CCC1`, the growth inhibition in assay [1] (setting [7]) was 2%; in assay [1] (setting [8]), 94% (active); in assay [1] (at 50.0 µM) it was 93.5% (active); in assay [2] (setting [7]), -2%; in assay [2] (setting [8]) it was 96% (active); in assay [2] (at 50.0 µM), 95.3% (active). The growth inhibition in assay [3] (setting [7]) is -5%; in assay [3] (setting [8]) it was 92% (active); in assay [3] (at 50.0 µM), 97.2% (active); in assay [4] (setting [7]) it was 2%; in assay [4] (setting [8]), 92% (active); in assay [4] (at 50.0 µM), 95.8% (active). Further, the growth inhibition in assay [5] (setting [7]) is 2%; in assay [5] (setting [8]), 87% (active); in assay [5] (at 50.0 µM) it was 96.3% (active); in assay [6] (setting [7]) it was -1%; in assay [6] (setting [8]), 92% (active); in assay [6] (at 50.0 µM), 96.4% (active).
